Test results: PubChem BioAssay (NCATS)
Records with an inconclusive call do not appear. A number with no mark means an inactive call. Activity calls are given as the source filed them. Calls come from the whole dose curve; as a rule, active = well fitted cell-killing curve with a large enough effect; inconclusive = small, poorly fitted or top-dose-only effect, or effect the other way; inactive = no such curve, though single readings can be large or run the other way.

assay: Quantitative High-Throughput drug screen in 47 multiple myeloma cell lines against the NCATS MIPE library collection: KMS27_JCRB cell viability assay (AID 1918970); conditions: KMS27 myeloma cells, CellTiter-Glo ATP viability, 48 h; series mostly up to 45.8 µM; viability (% of DMSO): at the top concentration; note: nearly all actives have a fitted effect of over 30% in size
Summary of the method: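 Each line is seeded at 500 cells per well and treated with library compounds for 48 hours under 37 °C, 5% CO2. CellTiter-Glo is then added for 5 min at room temperature before median relative luminescence is recorded.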
Potency is the fitted concentration of half-maximal effect.

Q: For `Cc1ccc(C(=O)Nc2cccc(C(F)(F)F)c2)cc1-c1ccc2nc(NCCN3CCOCC3)ncc2c1`, which Potency is on record?
A: 2.96 µM (active)

Q: For `CNC(=O)c1ccccc1Nc1nc(Nc2ccc(N3CCOCC3)cc2OC)ncc1Cl`, which Potency is on record?
A: 0.132 µM (active)

Q: With `OCCCNc1cc(-c2ccnc(Nc3cccc(Cl)c3)n2)ccn1` as the compound, how does the Potency read?
A: 0.0418 µM (active)

Q: For `CC(C)c1ccccc1Cc1cc(C(=O)Nc2ccc(S(=O)(=O)c3ccccc3C(C)(C)C)cc2)c(O)c(O)c1O`, which “viability (% of DMSO)” value is on record?
A: 120%

Q: For `Cn1cc(-c2[nH]c3cc(NC(=O)[C@H](N)C4CCCCC4)cc4c3c2C=NNC4=O)cn1`, which Potency is on record?
A: 0.148 µM (active)

Q: With `CN1CC[C@@H](c2c(O)cc(O)c3c(=O)cc(-c4ccccc4Cl)oc23)[C@@H](O)C1` as the compound, how does the Potency read?
A: 0.0935 µM (active)

Q: With `NC(=O)Nc1cc(-c2cccc(F)c2)sc1C(=O)N[C@H]1CCCNC1` as the compound, how does the Potency read?
A: 0.59 µM (active)

Q: Which Potency does the source give for `CN(C)Cc1c(C(=O)NCCOc2ccc(C(=O)NO)cc2)oc2ccccc12` here?
A: 0.264 µM (active)

Q: For `Cc1[nH]nc2ccc(-c3cncc(OC[C@@H](N)Cc4ccccc4)c3)cc12`, which Potency is on record?
A: 2.09 µM (active)

Q: Which Potency does the source give for `COC(=O)[C@]12CCC(C)(C)C[C@@H]1[C@@H]1C(=O)C=C3[C@@]4(C)C=C(C#N)C(=O)C(C)(C)[C@@H]4CC[C@@]3(C)[C@]1(C)CC2` here?
A: 0.526 µM (active)

Q: With `CC(C)C[C@H](NC(=O)CNC(=O)c1cc(Cl)ccc1Cl)B(O)O` as the compound, how does the Potency read?
A: 0.118 µM (active)

Q: With `O=C(CCCCCCNC(=O)c1cnc(N(c2ccccc2)c2ccccc2)nc1)NO` as the compound, how does the Potency read?
A: 5.26 µM (active)

Q: Which Potency does the source give for `CC=C1NC(=O)[C@H]2CSSCCC=C[C@H](CC(=O)N[C@H](C(C)C)C(=O)N2)OC(=O)[C@H](C(C)C)NC1=O` here?
A: 0.001 µM (active)

Q: Which Potency does the source give for `CC(=O)Nc1nc(C)c(-c2ccc(Cl)c(S(=O)(=O)NCCO)c2)s1` here?
A: 1.32 µM (active)

Q: For `O=C(Nc1cc(C(F)(F)F)cc(C(F)(F)F)c1)c1cc(Cl)ccc1O`, which Potency is on record?
A: 0.833 µM (active)

Q: With `O=C(Nc1cn[nH]c1-c1nc2ccc(CN3CCOCC3)cc2[nH]1)NC1CC1` as the compound, how does the Potency read?
A: 3.32 µM (active)

Q: With `CNc1nccc(-c2cccnc2Oc2cc(C(=O)Nc3cccc(C(F)(F)F)c3)ccc2C)n1` as the compound, how does the Potency read?
A: 7.43 µM (active)

assay: Quantitative High-Throughput drug screen in 47 multiple myeloma cell lines against the NCATS MIPE library collection: KMS12BM_JCRB cell viability assay (AID 1918971); conditions: KMS12BM myeloma viability, CellTiter-Glo ATP, 48 h; series mostly up to 45.8 µM; viability, % of DMSO: at the top concentration; note: nearly all actives have a fitted effect of over 35% in size
Summary of the method: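 We plated 500 myeloma cells per well, pinned in MIPE 4.0 compounds, and incubated for 48 hours at 37C. ATP was then quantified with CellTiter-Glo, with DMSO and media-only wells defining 100% and 0%.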

Q: With `Cc1ccc(NC(=O)C2(c3ccc4c(c3)OC(F)(F)O4)CC2)nc1-c1cccc(C(=O)O)c1` as the compound, how does the Potency read?
A: 0.0296 µM (active)

Q: For `COc1ccc(C(=O)CC2(O)C(=O)Nc3c(Cl)ccc(Cl)c32)cc1` (stereo not given), which Potency is on record?
A: 2.09 µM (active)

Q: Which Potency does the source give for `Cc1ccc(-c2ncn(-c3ccc(Nc4nccc(-c5cccc(N6CCOCC6)c5)n4)cc3)n2)cn1` here?
A: 0.0833 µM (active)

Q: For `CCCCOc1c(C(=O)c2c(F)cc(C)cc2F)cnc2n[nH]cc12`, which Potency is on record?
A: 5.26 µM (active)

Q: Which Potency does the source give for `CC(=O)c1c(C)c2cnc(Nc3ccc(N4CCNCC4)cn3)nc2n(C2CCCC2)c1=O` here?
A: 0.833 µM (active)

Q: For `CNC(=O)c1ccc(N2C(=S)N(c3cnc(C#N)c(C(F)(F)F)c3)C(=O)C23CCC3)cc1F`, which Potency is on record?
A: 13.2 µM (active)

Q: For `O=c1[nH]nc(Sc2ncc([N+](=O)[O-])s2)n1-c1ccc2c(c1)OCCO2`, which Potency is on record?
A: 4.69 µM (active)

Q: With `CN(C)CC=CC(=O)Nc1cc2c(Nc3ccc(F)c(Cl)c3)ncnc2cc1O[C@H]1CCOC1` as the compound, how does the Potency read?
A: 16.6 µM (active)

Q: Which Potency does the source give for `Cn1c2ccccc2c2c3c(c4c5ccccc5n(CCC#N)c4c21)CNC3=O` here?
A: 16.6 µM (active)

Q: With `C#Cc1cccc(Nc2ncnc3cc(OC)c(OCCCCCCC(=O)NO)cc23)c1` as the compound, how does the Potency read?
A: 0.0662 µM (active)

Q: With `CC(=O)OCC(=O)[C@@]1(O)[C@H](C)C[C@H]2[C@@H]3C=C(C)C4=Cc5c(cnn5-c5ccccc5)C[C@]4(C)[C@@H]3[C@@H](O)C[C@@]21C` as the compound, how does the Potency read?
A: 16.6 µM (active)

Q: Which Potency does the source give for `CC(C)(C)c1cnc(CSc2cnc(NC(=O)C3CCNCC3)s2)o1` here?
A: 0.132 µM (active)

Q: With `CCS(=O)(=O)c1cccc(-c2cc(C(=O)NC3CCN(C)CC3)c(C)c3[nH]c4ncc(C)cc4c23)c1` as the compound, how does the Potency read?
A: 5.9 µM (active)

Q: With `Cc1ccc(C(=O)Nc2cccc(C(F)(F)F)c2)cc1-c1ccc2nc(NCCN3CCOCC3)ncc2c1` as the compound, how does the Potency read?
A: 8.33 µM (active)

Q: For `CNC(=O)c1ccccc1Nc1nc(Nc2ccc(N3CCOCC3)cc2OC)ncc1Cl`, which Potency is on record?
A: 13.2 µM (active)

Q: With `CC(C)c1ccccc1Cc1cc(C(=O)Nc2ccc(S(=O)(=O)c3ccccc3C(C)(C)C)cc2)c(O)c(O)c1O` as the compound, how does the Potency read?
A: 3.72 µM (active)

Q: With `Cn1cc(-c2[nH]c3cc(NC(=O)[C@H](N)C4CCCCC4)cc4c3c2C=NNC4=O)cn1` as the compound, how does the Potency read?
A: 1.05 µM (active)

Q: Which Potency does the source give for `N#CCNC(=O)c1ccc(-c2ccnc(Nc3ccc(N4CCOCC4)cc3)n2)cc1` here?
A: 14.8 µM (active)
